Bioassay records as filed in PubChem.
Pf Dd2 inh – P. falciparum Dd2 growth inhibitors, primary screen, SYBR Green fluorescence, single dose replicates; activity change, % at 10 µM; AID 1159554, 2015; 94,000 compounds, 2.3% hits; 72 h; hits give low values; in the data active = activity change below about -80%; inconclusive = no clear call, values can overlap the other calls
C diff growth – C. difficile growth inhibitors, primary screen, HTS | AID 1259249, 2017 | growth activity, negative = inhibition, % at 16 µg/mL (by protocol) | 86,000 compounds, 0.25% hits | Clostridium difficile clinical isolate growth, OD600, 24 h; hits give low values;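 active = mean growth activity at or below -80% and every replicate also at or below -80%; inconclusive = mean at or below -80% but some replicate above -80%; inactive = mean growth activity above -80%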;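 also: 0% = DMSO wells and -100% = levofloxacin 16 µg/mL wells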
T cruzi growth-1 – T. cruzi intracellular proliferation inhibitors, primary screen, cell-based, beta-gal Tulahuen parasites, NIH3T3 host, luminescence. inhibition, % at 8.34 µM. AID 624255, 2012. 77,000 compounds, 5.9% hits. T. cruzi beta-gal in NIH3T3, GalScreen luminescence, 90 h;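 active = mean inhibition above about 93%, with at least 55% of replicates each passing it, limit read from the data, passing the limit was not always enough; inconclusive = only one of those two conditions holds; inactive = neither condition holds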
T cruzi growth-2 – T. cruzi intracellular proliferation inhibitors, confirmation, cell-based, NIH3T3 host, beta-gal parasite, luminescence, cherry-pick | shares compounds with T cruzi growth-1 | T. cruzi beta-gal in NIH3T3, GalScreen luminescence, 90 h | inhibition, % at 8.35 µM | 5,600 compounds, 72% hits | AID 651739, 2012;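 active = mean replicate inhibition above about 95% and at least 55% of replicates individually reaching it, limit read from the data; inconclusive = only one of the two criteria is met; inactive = neither criterion is met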
T cruzi growth-3 – inhibitors of intracellular T. cruzi replication, confirmation, NIH3T3 host cells, beta-gal parasites, cherry-pick, set 2 | AID 651740, 2012 | 5,600 compounds, 21% hits | shares compounds with T cruzi growth-1 | T. cruzi beta-gal in NIH3T3, GalScreen luminescence, 90 h | inhibition, % at 2.09 µM;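 active = mean inhibition above about 95%, with at least 55% of replicates also reaching it, limit read from the data; inconclusive = meets just one of the two conditions; inactive = meets neither condition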;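 also: plate controls were neutral control median for no effect and positive control median for full effect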
3T3 cytotox – cytotoxicity in mouse NIH/3T3 fibroblasts, confirmation, cytotoxicity control for T. cruzi proliferation inhibitor project, cell-based, cherry-pick, single point | shares compounds with T cruzi growth-1 | NIH/3T3 viability, CellTiter-Glo ATP luminescence, 90 h | cytotoxicity (signal decrease), % at 8.35 µM | 5,600 compounds, 14% hits | AID 651742, 2012;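 active = mean signal decrease across replicates above about 35% based on untreated-well scatter, with enough replicates individually passing, limit read from the data; inconclusive = no rule stated though some were filed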;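 also: 0% = median of neutral control wells and 100% = median of positive control wells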
NIH3T3 tox 2 – NIH/3T3 fibroblast cytotoxicity, confirmation, cytotoxicity control, cell-based, cherry-pick, single point, set 2. shares compounds with T cruzi growth-1. NIH/3T3 viability, CellTiter-Glo ATP luminescence, 90 h. inhibition, % at 24.9 µM. 5,600 compounds, 56% hits;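 active = mean loss of cell viability signal at or above a set limit, and enough replicates individually reaching it; inconclusive = meets only the mean limit or only the replicate share; inactive = meets neither condition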;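 also: 0% = median of neutral control wells and 100% = median of positive control wells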
Active calls of the source: *; ? = inconclusive; nt = no result given. Compounds with a hit are over-represented: about 6.7% of the library has one in this group of screens.

SMILES | Pf Dd2 inh | C diff growth | T cruzi growth-1 | T cruzi growth-2 | T cruzi growth-3 | 3T3 cytotox | NIH3T3 tox 2
C[C@@H]1CN([C@@H](C)CO)C(=O)c2cc(NC(=O)Nc3ccc(C(F)(F)F)cc3)ccc2O[C@@H](C)CCCCO[C@@H]1CN(C)C(=O)Nc1ccc2c(c1)OCO2 | -70 | 7 | nt | nt | nt | nt | nt
O=C(Nc1cccc(F)c1)N1CCCCN2[C@H](CO)[C@@H](c3ccc(C#CC4CC4)cc3)[C@H]2C1 | -36 | 43 | 112* | 107* | 80 | 26 | 104*
COc1ccc(CN(C)C[C@@H]2OCCCC[C@@H](C)Oc3ccc(NC(=O)Nc4ccc(F)cc4)cc3C(=O)N([C@H](C)CO)C[C@H]2C)cc1 | -63 | 16 | ? | 97* | 111* | 26 | 105*
CCC(=O)N1[C@H](CO)[C@@H](c2ccccc2)C12CN(C(=O)c1ccc(F)cc1)C2 | 22 | -6 | nt | nt | nt | nt | nt
O=C(Nc1ccccc1)N1CCCCN2[C@H](CO)[C@@H](c3ccc(C#CC4CC4)cc3)[C@@H]2C1 | -9 | 18 | 86 | nt | nt | nt | nt
Cc1ccc(S(=O)(=O)Nc2ccc3c(c2)CC(=O)N([C@H](C)CO)C[C@@H](C)[C@@H](CN(C)Cc2ccc4c(c2)OCO4)O3)cc1 | -9 | -17 | 86 | nt | nt | nt | nt
C[C@@H]1CN([C@@H](C)CO)C(=O)c2cc(NC(=O)C3CCCCC3)ccc2O[C@@H](C)CCCCO[C@H]1CN(C)C(=O)Nc1cccc2ccccc12 | -78 | -4 | 70 | nt | nt | nt | nt
COc1ccccc1CNC(=O)C[C@@H]1CC[C@H]2[C@@H](COC[C@H](O)CN2Cc2cccc(-c3ccncc3)c2)O1 | nt | 2 | 92 | nt | nt | nt | nt
C[C@H](CO)N1C[C@H](C)[C@@H](CN(C)Cc2cccc(O)c2)OCc2ccccc2-c2c(n(C)c3ccccc23)C1=O | -72 | -1 | nt | nt | nt | nt | nt
COc1ccc(S(=O)(=O)N(C)C[C@@H]2OCCCC[C@@H](C)Oc3ccc(NC(=O)c4ccccc4)cc3C(=O)N([C@@H](C)CO)C[C@@H]2C)cc1 | -79 | 32 | 85 | nt | nt | nt | nt
C[C@H]1CN([C@@H](C)CO)C(=O)c2cccc(NC(=O)Nc3ccc(F)cc3)c2O[C@@H]1CN(C)C(=O)Nc1ccc(F)cc1 | -2 | 0 | 27 | nt | nt | nt | nt
C[C@@H]1CCCCO[C@@H](CN(C)C(=O)Nc2ccc(C(F)(F)F)cc2)[C@H](C)CN([C@@H](C)CO)C(=O)c2cc(NC(=O)CCC(F)(F)F)ccc2O1 | 6 | 6 | 101* | 106* | 35 | 25 | 7
O=C(C[C@H]1CC[C@@H]2[C@H](COC[C@@H](O)CN2Cc2nccs2)O1)NCc1ccc(F)cc1 | 25 | -1 | 8 | nt | nt | nt | nt
O=C([C@H]1[C@H](CO)[C@H]2Cn3c(ccc(-c4ccccc4)c3=O)[C@H]2N1Cc1cocn1)N1CCCCC1 | 7 | 4 | 11 | nt | nt | nt | nt
Cc1noc(C)c1NC(=O)N(C)C[C@@H]1Oc2ccc(NC(=O)C3CCCCC3)cc2CC(=O)N([C@@H](C)CO)C[C@@H]1C | 14 | 2 | -25 | nt | nt | nt | nt
C/C=C/c1ccc2c(c1)O[C@@H](CN(C)Cc1ccncc1)[C@@H](C)CN([C@@H](C)CO)S2(=O)=O | -42 | -2 | 109* | 96* | 101* | 33 | 29*
C[C@H](CO)N1C[C@H](C)[C@H](CN(C)C(=O)Nc2cccc3ccccc23)Oc2ccc(NS(=O)(=O)c3cccs3)cc2CC1=O | 4 | -6 | 1 | nt | nt | nt | nt
CO[C@@H]1CN(C)C(=O)c2cc(NC(=O)c3cccc(Oc4ccccc4)c3)ccc2OC[C@@H](C)NC[C@@H]1C | nt | nt | -69 | nt | nt | nt | nt
CC(=O)N[C@@H]1CC[C@H](CCNC(=O)C2CCCC2)O[C@H]1CO | -2 | -3 | nt | nt | nt | nt | nt
Cc1ccc(-c2ccc3c(c2)O[C@H](CN(C)Cc2cncnc2)[C@@H](C)CN([C@H](C)CO)S3(=O)=O)cc1 | -52 | 6 | 102* | 102* | 77 | 42* | 65*
C[C@H](C(=O)N(C)C[C@H]1OCc2ccccc2-c2c(n(C)c3ccccc23)C(=O)N([C@H](C)CO)C[C@@H]1C)c1ccccc1 | -51 | 26 | nt | nt | nt | nt | nt
